This passage reports composite z-score and z-score results from PubChem BioAssay.

Assay [1] deals with PRMT1 (protein arginine N-methyltransferase 1). Description: PRMT1 binders on small-molecule microarrays, primary screen, biochemical, small-molecule microarray, 635 nm fluorescence (AID 1088).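 Note: binding of Prmt1 protein to compounds spotted on small-molecule microarray slides.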 The conditions noted are these: small-molecule microarray binding, higher = more signal.
Assay [2] is described as follows: yeast growth modulation, basal conditions, primary screen, YJM789 clinical isolate, OD600, 24 h (AID 1089).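 Note: growth of clinical yeast isolate S. cerevisiae YJM 789 seeded 1000 cells per well; test concentration not given here.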 The conditions noted are these: S. cerevisiae YJM789 growth, higher = more signal, called active from +8 up or from −8 down.
Assay [3] can be described thus: fission yeast growth modulation, primary screen, strain 972, OD600, 24 h, no modulator (AID 1090).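 Note: basal condition with compound alone and no growth modifier present; test concentration not given here.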 The settings on record: S. pombe 972 growth, higher = more signal, called active from +8 up or from −8 down.
Assay [4] is described as follows: S. cerevisiae growth modulation with rapamycin, primary screen, strain BY4716, OD600, 96 h (AID 1091). Note: test concentration not given here. The conditions noted are these: higher = more signal, called active from +8 up or from −8 down.
The target of assay [5] is Torsin-1A-interacting protein 2 (Homo sapiens) (UniProt Q8NFQ8). Description: LULL1 binders on small-molecule microarray, primary screen, cell lysate, human LULL1 lysate, 635/667 nm fluorescence (AID 1092).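 Note: probe is lysate of COS7 cells overexpressing human LULL1; score merges per-feature 667 nm fluorescence with signal-to-noise.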 The conditions noted are these: hLULL1 lysate binding, 635 nm fluorescence, higher = more signal.
Assay [6] in a line: E. coli growth modulation, two-sided OD650, primary screen, E. coli filamentation project, strain DRC41, 24 h (AID 1093).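 Note: MC1000 strain lacking acrAB efflux and sulA so SOS filamentation is blocked; test concentration not given here.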 The settings on record: OD650, 24 h, higher = more signal, called active from +8 up or from −8 down.
Assay [7] can be described thus: small-molecule microarray binders of probe aLefty2, primary screen, biochemical, biotinylated probe, 635/667 nm fluorescence (AID 1094).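 Note: score merges spot fluorescence near 667 nm with spot signal-to-noise ratio.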 The conditions noted are these: higher = more signal.
The test system of assay [8] is Noggin (protein binding on small-molecule microarray). Description: Noggin binders on small-molecule microarray, primary screen, biochemical, 635/667 nm fluorescence (AID 1095).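 Note: score merges 667 nm feature fluorescence with signal to noise over triplicate slides.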 The conditions noted are these: 635 nm fluorescence, higher = more signal.
The target in assay [9] is Neurogenic locus notch homolog protein 3 (Homo sapiens) (UniProt Q9UM47). Kind of assay: NOTCH3 binders on small-molecule microarray, primary screen, biochemical, 635/667 nm fluorescence (AID 1096). The conditions noted are these: NOTCH3 binding, 635 nm fluorescence, higher = more signal.
Assay [10] in a line: small-molecule microarray binders of probe aEGFR, primary screen, biochemical, biotinylated probe, 635/667 nm fluorescence (AID 1097).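 Note: probe is a biotinylated anti-EGFR antibody binding compounds printed on slides; score combines fluorescence near 667 nm and signal to noise of each spot.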 The conditions noted are these: higher = more signal.

Structures are written as SMILES. Activity calls are given as the source filed them.

Chain of Torsin-1A-interacting protein 2 (Homo sapiens) (Q8NFQ8 whole entry, looked up): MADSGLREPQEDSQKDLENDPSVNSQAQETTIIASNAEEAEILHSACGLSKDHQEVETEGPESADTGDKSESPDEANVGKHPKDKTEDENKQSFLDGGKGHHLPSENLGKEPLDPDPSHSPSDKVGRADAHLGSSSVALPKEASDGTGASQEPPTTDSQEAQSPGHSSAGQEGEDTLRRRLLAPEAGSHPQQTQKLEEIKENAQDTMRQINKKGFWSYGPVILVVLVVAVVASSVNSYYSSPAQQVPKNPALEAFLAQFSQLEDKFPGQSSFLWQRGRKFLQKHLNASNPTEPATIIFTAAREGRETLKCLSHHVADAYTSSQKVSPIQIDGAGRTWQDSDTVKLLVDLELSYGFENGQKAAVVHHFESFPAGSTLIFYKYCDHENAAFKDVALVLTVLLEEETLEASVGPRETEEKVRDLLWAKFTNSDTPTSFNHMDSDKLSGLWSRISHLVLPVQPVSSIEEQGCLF
Chain of Neurogenic locus notch homolog protein 3 (Homo sapiens) (Q9UM47 whole entry, looked up): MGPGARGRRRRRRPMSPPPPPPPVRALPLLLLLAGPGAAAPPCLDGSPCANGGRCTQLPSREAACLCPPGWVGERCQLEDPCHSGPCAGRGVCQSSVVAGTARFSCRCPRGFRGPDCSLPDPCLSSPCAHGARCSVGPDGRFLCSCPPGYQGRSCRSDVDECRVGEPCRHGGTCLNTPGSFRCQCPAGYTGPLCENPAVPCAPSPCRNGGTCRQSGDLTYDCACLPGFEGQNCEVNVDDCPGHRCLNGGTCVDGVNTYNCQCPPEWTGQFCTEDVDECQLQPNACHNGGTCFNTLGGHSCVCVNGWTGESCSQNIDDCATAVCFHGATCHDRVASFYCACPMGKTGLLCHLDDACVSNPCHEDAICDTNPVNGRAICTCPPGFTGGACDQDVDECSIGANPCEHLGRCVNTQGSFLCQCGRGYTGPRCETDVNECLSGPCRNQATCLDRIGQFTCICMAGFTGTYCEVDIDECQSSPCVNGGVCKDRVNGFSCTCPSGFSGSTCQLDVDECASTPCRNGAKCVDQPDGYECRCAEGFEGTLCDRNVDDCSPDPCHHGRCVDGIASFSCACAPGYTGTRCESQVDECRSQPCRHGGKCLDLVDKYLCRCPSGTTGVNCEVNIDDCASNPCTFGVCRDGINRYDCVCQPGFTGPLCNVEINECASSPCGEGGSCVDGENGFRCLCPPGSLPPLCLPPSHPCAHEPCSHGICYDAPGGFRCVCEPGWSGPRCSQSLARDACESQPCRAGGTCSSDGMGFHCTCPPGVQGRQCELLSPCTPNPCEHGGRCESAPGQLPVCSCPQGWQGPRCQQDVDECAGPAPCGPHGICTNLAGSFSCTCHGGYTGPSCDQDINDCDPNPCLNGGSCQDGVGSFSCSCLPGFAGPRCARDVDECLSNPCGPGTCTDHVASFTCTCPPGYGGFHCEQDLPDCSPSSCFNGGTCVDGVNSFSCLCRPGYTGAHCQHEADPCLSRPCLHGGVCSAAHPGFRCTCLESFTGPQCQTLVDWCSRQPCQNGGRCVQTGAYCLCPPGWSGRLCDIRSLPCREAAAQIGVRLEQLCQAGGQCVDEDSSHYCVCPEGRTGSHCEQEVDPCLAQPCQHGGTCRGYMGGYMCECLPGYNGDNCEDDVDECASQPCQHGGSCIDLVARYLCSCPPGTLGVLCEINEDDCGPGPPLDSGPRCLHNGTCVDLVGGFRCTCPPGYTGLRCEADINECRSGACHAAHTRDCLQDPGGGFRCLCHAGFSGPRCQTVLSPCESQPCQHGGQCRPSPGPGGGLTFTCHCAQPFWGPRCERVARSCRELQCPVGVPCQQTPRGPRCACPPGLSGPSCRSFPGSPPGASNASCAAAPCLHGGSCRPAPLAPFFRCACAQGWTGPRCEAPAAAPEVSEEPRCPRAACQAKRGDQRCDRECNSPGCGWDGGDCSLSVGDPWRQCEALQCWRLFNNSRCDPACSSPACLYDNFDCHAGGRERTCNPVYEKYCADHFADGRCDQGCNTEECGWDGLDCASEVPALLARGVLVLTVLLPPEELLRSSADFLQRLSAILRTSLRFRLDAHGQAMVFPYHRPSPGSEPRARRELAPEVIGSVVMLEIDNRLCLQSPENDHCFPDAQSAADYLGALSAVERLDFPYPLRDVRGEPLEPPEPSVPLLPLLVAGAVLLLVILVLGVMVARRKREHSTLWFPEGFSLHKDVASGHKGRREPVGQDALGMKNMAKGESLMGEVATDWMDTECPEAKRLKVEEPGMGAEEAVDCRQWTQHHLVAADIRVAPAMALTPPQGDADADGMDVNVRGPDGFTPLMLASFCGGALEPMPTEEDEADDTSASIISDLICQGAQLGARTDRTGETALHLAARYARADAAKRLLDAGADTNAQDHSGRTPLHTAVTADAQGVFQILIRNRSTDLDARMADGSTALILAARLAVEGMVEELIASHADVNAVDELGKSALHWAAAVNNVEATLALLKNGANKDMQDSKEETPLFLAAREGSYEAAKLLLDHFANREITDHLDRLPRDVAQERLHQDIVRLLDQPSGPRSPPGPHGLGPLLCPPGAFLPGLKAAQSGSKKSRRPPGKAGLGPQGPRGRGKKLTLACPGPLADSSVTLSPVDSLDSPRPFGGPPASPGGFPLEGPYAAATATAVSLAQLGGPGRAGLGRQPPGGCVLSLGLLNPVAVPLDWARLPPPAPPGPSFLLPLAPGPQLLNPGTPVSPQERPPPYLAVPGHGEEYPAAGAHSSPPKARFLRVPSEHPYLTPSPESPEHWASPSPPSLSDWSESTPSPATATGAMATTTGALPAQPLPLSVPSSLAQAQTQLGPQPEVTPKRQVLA

In the case of `COC(=O)[C@@]1(Cc2ccccc2)[C@H]2c3cc(C(=O)N4CCCC4)n(CC4CC4)c3C[C@H]2CN1C(=O)c1ccccc1`, the composite z-score is 1.21 in [1]; 3.32 in assay [5]; 0.508 in [7]; 0.294 in assay [8]; 1.05 in assay [9]; 0.776 in assay [10]. Besides, the z-score is 0.0645 (inactive) in assay [2], 0.513 (inactive) in [3], 0.667 (inactive) in assay [4] and -0.887 (inactive) in assay [6].
Take `CC1(C)[C@@H]2CC(C(O)C3C=CC4C(=O)N(c5ccccc5)C(=O)C4N3Nc3ccccc3)=C[C@H]1C2` (stereo not given in full): the composite z-score in assay [1] was -0.0035; in [5] it was 2.58; in assay [7] it was -0.0008; in assay [8], -0.161; in assay [9] it was 0.367; in [10] it was -0.0431. Besides, the z-score in assay [2] is -0.4 (inactive); in assay [3], 0.286 (inactive); in [4], -0.136 (inactive); in [6] it was -0.936 (inactive).
Regarding `CC(C)[C@@H](CO)NC(=O)[C@H]1[C@@H](c2ccccc2)N(c2ccccc2)O[C@@H]1C`, the composite z-score is -0.159 in [1]; 1.02 in assay [5]; -0.193 in assay [7]; 0.171 in assay [8]; -0.271 in assay [9]; -0.177 in assay [10]. Also, the z-score in assay [2] is -0.0247 (inactive); in [3], -0.207 (inactive); in assay [4], 0.072 (inactive); in assay [6] it was 1.08 (inactive).
For `COc1ccc(CCNC(=O)[C@@]2(C)c3ccccc3C(=O)N(Cc3cc(F)cc(C(F)(F)F)c3)[C@H]2c2ccc(CO)cc2)cc1`, the composite z-score in assay [1] is 0.117; in [5], 2.3; in assay [7] it was -0.0112; in assay [8], -0.969; in [9] it was -0.42; in [10], -0.0549. For the same molecule, the z-score was -0.143 (inactive) in [2], -0.995 (inactive) in assay [3], 0.882 (inactive) in assay [4] and 0.449 (inactive) in [6].
Consider `C=C(COC)/C(=C/C[C@@H](OC(C)=O)c1ccc(CO)o1)c1cnc2ccccc2c1`, for which the composite z-score in assay [1] was found to be 1.54; in [5], 0.612; in [7] it was 0.0624; in [8], 1.72; in assay [9], 1.04; in assay [10] it was 0.0821. Moreover, the z-score in assay [2] was 1.17 (inactive); in assay [3] it was -0.721 (inactive); in assay [4], 0.951 (inactive); in assay [6], 1.27 (inactive).
For `CCC(CC)C(O)C1C=CC2C(=O)N(C)C(=O)C2N1Nc1ccccc1` (stereo not given), the composite z-score was 1.02 in [1]; 3.07 in assay [5]; -0.0321 in [7]; -0.0929 in assay [8]; 1.06 in [9]; -0.0828 in assay [10]. Moreover, the z-score was -0.0298 (inactive) in [2], -0.575 (inactive) in assay [3], 0.0024 (inactive) in assay [4] and 0.103 (inactive) in [6].
`CN1C(=O)C2C=CC(C(O)C3CC=CCC3)N(NC(=O)OC(C)(C)C)C2C1=O` (stereo not given): the composite z-score in [1] was 1.14; in assay [5], 3.54; in assay [7], -0.0379; in assay [8], 0.532; in assay [9], 0.95; in assay [10] it was -0.0197. Also, the z-score in assay [2] was 0.0125 (inactive); in assay [3] it was 0.826 (inactive); in assay [4], 0.259 (inactive); in [6], -1.16 (inactive).
On to `[N-]=[N+]=NCc1ccccc1C[C@]1(C(=O)N2CCOCC2)N=C(c2ccc(OCCCO)cc2)O[C@H]1c1ccccc1N=[N+]=[N-]`, for which the composite z-score amounted to 1.41 in assay [1]; 3.51 in assay [5]; 0.349 in [7]; 1.5 in [8]; 1.03 in [9]; 0.144 in assay [10]. The z-score in [2] was -1.18 (inactive); in assay [3], -2.26 (inactive); in assay [4], 2.79 (inactive); in assay [6], 0.188 (inactive).
In the case of `C[N+](C)(C)CCCC[C@@H]1NC(=O)[C@@H]2C[C@H](C(=O)NCCCCCN)[C@H](c3cccc(OCCO)c3)N2C1=O`, the composite z-score in assay [1] was 1.28; in [5], 2.15; in [7] it was 0.231; in assay [8] it was -0.0236; in assay [9] it was 0.182; in assay [10], -0.0037. The z-score in assay [2] was -0.465 (inactive); in [3], -2.09 (inactive); in assay [4], 0.371 (inactive); in assay [6], -0.291 (inactive).
For the molecule `O=C(c1ccccc1)N1Cc2ccccc2[C@@H]2OC(c3ccc(OCCCO)cc3)=N[C@]2(Cc2ccccc2)C1=O`, the composite z-score was 1.2 in assay [1]; 3.13 in assay [5]; 0.0337 in assay [7]; 1.05 in assay [8]; 1.1 in assay [9]; -0.0187 in assay [10]. Moreover, the z-score in [2] was -0.756 (inactive); in assay [3], 0.833 (inactive); in assay [4], 4.11 (inactive); in [6], -0.0783 (inactive).
Turning to `CC(C)C(CO)N1C(=O)[C@@H]2[C@H]3C(=O)OCC=C[C@H]3OC23C=CCN(C(C)C)C(=O)[C@@H]13` (stereo not given in full), the composite z-score was 0.261 in assay [1]; 1.4 in assay [5]; -0.273 in assay [7]; 0.503 in assay [8]; 0.51 in assay [9]; -0.194 in [10]. The z-score in [2] was 0.58 (inactive); in assay [3], 0.38 (inactive); in assay [4], 0.136 (inactive); in assay [6], 1.99 (inactive).
With `O=C(NCC(F)(F)F)[C@@H]1c2ccccc2C(=O)N(C2CCCCC2)[C@H]1c1ccc(CO)cc1`, the composite z-score in assay [1] was 0.311; in [5] it was 1.76; in [7], -0.117; in assay [8], 0.276; in [9], 0.254; in assay [10], -0.0987. For the same molecule, the z-score in assay [2] is 0.936 (inactive); in assay [3], 0.372 (inactive); in assay [4], 0.963 (inactive); in [6], 0.674 (inactive).
In the case of `CC(C)(C)OC(=O)CC[C@@]1(C(N)=O)N=C(c2ccc(OCCCO)cc2)O[C@@H]1c1ccccc1`, the composite z-score in assay [1] amounted to 1.57; in assay [5] it was 3.17; in assay [7], 0.0917; in assay [8], 0.392; in [9], 0.79; in [10], 0.106. Also, the z-score is -0.145 (inactive) in assay [2], -0.589 (inactive) in assay [3], -0.399 (inactive) in assay [4] and -0.511 (inactive) in assay [6].
With `CS(=O)(=O)CCOC(=O)C1=CC(CCCO)=CC(c2ccc(CN3CCCC3)cc2)N(Cc2cc3c(cc2Br)OCO3)C=C1C(=O)OCCS(C)(=O)=O` (stereo not given), the composite z-score in assay [1] turned out to be 1.46; in assay [5], 2.5; in [7], 0.0417; in assay [8], 0.334; in assay [9], 1.15; in [10], 0.101. Also, the z-score in assay [2] was 0.978 (inactive); in [3], -5.34 (inactive); in assay [4] it was -1.62 (inactive); in assay [6], -0.567 (inactive).
